# Compounds with a hit are over-represented: about 2.6% of the library has one in this group of screens.
# TROY NFkB inh: TROY signaling inhibition; Q293 LMP1-TROYcd NF-kB luciferase reporter, 4 h; inhibition, % at 10 µM; 360,000 tested, 0.98% active;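 active = compounds whose plate-normalised and pattern-corrected inhibition of the luciferase reporter signal at the single screening dose is 50% or more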
# TWEAK-Fn14 inh: inhibitors of TWEAK-Fn14 interaction signaling. 360,000 tested, 2% active. inhibition, % at 10 µM. AID 1159606. TWEAK-stimulated Fn14 reporter cells, luciferase luminescence, 8 h; in the data active = inhibition above about 50%
# HSP90 inh: inhibitors of HSP90 luciferase refolding in rabbit reticulocyte lysate; 290,000 tested, 0.91% active; inhibition, % at 5.6 µM; luciferase refolding luminescence, 3 h;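 active = inhibition above the screen-wide mean plus 3 SD, computed separately per campaign, cut at about 16% in these data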;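 also: 0% = DMSO wells and 100% = 60 µM geldanamycin wells; inhibitors lower the luminescence because luciferase stays unfolded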
# LGR2 antag: blocks bursicon-induced cAMP signaling via Drosophila LGR2; HEK293 LGR2, CRE-luciferase, bursicon-stimulated, 4 h; inhibition, % at 9.99 µM; 380,000 tested, 0.35% active; AID 720647;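 active = drop in luminescence signal, shown as inhibition above about 50% in the replicate tests, limit read from the data, passing the limit was not always enough; inconclusive = probably only some replicates passing the limit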;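 also: agonist challenge used bursicon conditioned medium at about half maximal strength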
# aDG glyco act: alpha-DG glycosylation activation. 360,000 tested, 0.22% active. Pro5-aDG cells, alpha-DG glycosylation AlphaScreen (IIH6); 0% Pro5, 100% B10-LARGE cell signal. activation, % at 10 µM;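 active = activation of at least 8% versus controls, or a plate z-score of at least 8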;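 also: Pro5 are CHO cells carrying HIG-tagged alpha-DG that lacks glycosylation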
# LMP1 NFkB inh: Epstein-Barr LMP1 NF-kappaB reporter inhibition | inhibition, % at 12.5 µM | 350,000 tested, 0.69% active | LMP1-induced NF-kappaB luciferase reporter cells, luminescence; in the data active = inhibition above about 41%; inconclusive = no clear call, values can overlap the other calls;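 also: 0% = neutral control wells and 100% = reference inhibitor control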
# HSP90 inh confirm: confirmation of HSP90 inhibitors | shares compounds with HSP90 inh | inhibition, % at 5.9 µM | 2,300 tested, 64% active | rabbit reticulocyte lysate, luciferase refolding luminescence, 3 h; in the data active = inhibition above about 18%;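 also: 0% = vehicle wells and 100% = reference inhibitor wells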
# luciferase ctr: blocks native firefly luciferase in HSP90 counter-screen; shares compounds with HSP90 inh; purified native firefly luciferase, luminescence; inhibition, % at 5.9 µM; 2,300 tested, 48% active;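 active = inhibition above the mean inhibition of all tested sample wells plus 3 SD, cut at about 10% in these data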;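 also: 0% = DMSO with luciferase and 100% = wells lacking luciferase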
# Target sequence (P08659 whole entry, looked up): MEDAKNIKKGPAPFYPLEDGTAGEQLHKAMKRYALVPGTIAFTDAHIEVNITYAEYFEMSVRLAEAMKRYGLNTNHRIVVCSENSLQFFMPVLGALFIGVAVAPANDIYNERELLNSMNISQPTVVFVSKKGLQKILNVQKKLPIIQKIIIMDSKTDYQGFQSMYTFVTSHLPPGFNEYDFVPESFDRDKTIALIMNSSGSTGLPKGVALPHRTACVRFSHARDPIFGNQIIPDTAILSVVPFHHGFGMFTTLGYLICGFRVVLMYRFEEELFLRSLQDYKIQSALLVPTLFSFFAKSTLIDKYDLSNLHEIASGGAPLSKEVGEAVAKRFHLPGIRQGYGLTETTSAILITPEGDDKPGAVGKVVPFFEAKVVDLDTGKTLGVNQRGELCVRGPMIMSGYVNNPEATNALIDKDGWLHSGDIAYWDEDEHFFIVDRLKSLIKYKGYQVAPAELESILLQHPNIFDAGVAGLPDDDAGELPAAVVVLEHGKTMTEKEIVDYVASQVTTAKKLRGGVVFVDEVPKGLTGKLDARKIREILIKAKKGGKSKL
# Numbers without * were called inactive; ? = inconclusive; · = no result shown.
SMILES,TROY NFkB inh,TWEAK-Fn14 inh,HSP90 inh,LGR2 antag,aDG glyco act,LMP1 NFkB inh,HSP90 inh confirm,luciferase ctr
Cc1cc(C(=O)CSc2nc3ccccc3[nH]2)c(C)n1CC1CCCO1 (configuration not stated),42,20,49*,·,0,34,66*,67*
Cc1cccn2c(=O)c3cc(C(=O)NCc4ccco4)c(=N)n(CCc4ccccc4)c3nc12,-13,-75,-3,-22,1,-3,·,·
O=C(Nc1ccc(NC(=O)C2CC2)cn1)c1ccccc1Cl,-38,-41,4,·,1,3,·,·
Cc1noc(C)c1NC(=O)Nc1ccc2c(c1)C(=O)N(C)[C@H]1CC[C@H](CC(=O)Nc3ccccc3F)O[C@@H]1CO2,·,·,·,-5,·,·,·,·
COc1ccc(N2C(=O)c3ccccc3NC23CCCC3)cc1,-7,13,19*,-6,0,-1,2,-6
Cc1cccc(CCN(C(=O)Cc2cccs2)C(C(=O)NC2CCCCC2)c2cccnc2)c1 (configuration not stated),-16,11,25*,·,0,1,2,-4
Cc1cc(NO)nc(-c2ccc(Br)cc2)n1,-16,8,81*,·,1,-46,79*,-17
C/C=C/c1ccccc1[C@@H]1[C@@H](C#N)N(C(=O)c2cccnc2)[C@@H]1CO,·,·,·,2,·,·,·,·
CC(=O)c1ccc(NC(=O)c2cnn3ccccc23)cc1,17,71*,42*,?,0,35,63*,12*
O=C(CSc1nnc(-c2cccnc2)o1)Nc1ccc(Br)cc1,1,27,18*,0,0,-15,-5,-6
COc1ccc(-c2cn3cc(C(=O)NN)ccc3n2)cc1,-21,-16,43*,-47,0,-6,24*,-12
O=C(Nc1ccc(F)cc1F)N1CCCN(c2ccc([N+](=O)[O-])cn2)CC1,17,-16,4,-16,0,6,·,·
Cc1ccc(-c2nnc(SCC(=O)Nc3ccccc3F)o2)cc1,78*,86*,54*,57*,0,79*,31*,29*
CC(C)(C)c1ccc(Cn2c(=O)cnc3ccccc32)cc1,81*,92*,22*,60*,0,63*,53*,34*
Cc1[nH]n(-c2ccccc2)c(=O)c1N=Nc1nccs1,-22,14,7,·,1,6,·,·
CC(=O)c1ccccc1OCCCN1CCCCC1,31,4,28*,·,0,-6,14,-1
O=C(/C=C\Nc1ccc2c(c1)OCO2)c1ccccn1,75*,104*,71*,·,0,72*,96*,90*
COc1ccc(/C=C/C(=O)OCC(=O)Nc2ccc(C)cc2)cc1S(=O)(=O)N1CCOCC1,-4,19,0,-5,0,-9,·,·
C[C@@H]1CN([C@H](C)CO)C(=O)c2cc(NC(=O)C3CC3)ccc2O[C@@H]1CN(C)S(=O)(=O)c1ccc(F)cc1,·,·,·,-1,·,·,·,·
COc1cccc(/C=N/NC(=S)Nc2cccc(C(=O)O)c2)c1O,-34,-1,25*,66*,0,-1,50*,27*
CN(C)C(CNC(=O)C1CCN(S(=O)(=O)c2cccc(C(F)(F)F)c2)CC1)c1ccccc1 (configuration not stated),3,6,40*,-4,0,-7,-4,-13
COc1ccccc1NC(=S)N(CCCN(C)C)Cc1cc2cc3c(cc2[nH]c1=O)OCO3,-18,13,-3,·,0,-9,·,·
Cc1ccc(S(=O)(=O)N(C)C[C@@H]2Oc3ccc(NS(=O)(=O)c4ccccc4)cc3CC(=O)N([C@H](C)CO)C[C@@H]2C)cc1,·,·,·,-2,·,·,·,·
COc1ccc(/C=C/C(=O)OC2CCCCC2CN(C)C)cc1 (configuration not stated),7,6,21*,19,0,-3,1,-4
COc1ccc(-n2c(C)cc(/C=N/Nc3nnc(C)n3N)c2C)cc1,6,-6,75*,3,2,6,-5,-7
SMILES,TROY NFkB inh,TWEAK-Fn14 inh,HSP90 inh,LGR2 antag,aDG glyco act,LMP1 NFkB inh,HSP90 inh confirm,luciferase ctr
O=C(CNS(=O)(=O)c1ccccc1)OCC(=O)c1ccccc1Cl,-13,2,22*,-10,0,-3,-6,-13
Cc1ccccc1N=Nc1c(C)[nH]n(C(N)=S)c1=O,-55,-26,2,15,0,6,·,·
O=C(NCCc1ccccc1)c1ccc2c(c1)OCO2,70*,94*,76*,79*,0,49*,83*,78*
C[C@H]1CN([C@@H](C)CO)C(=O)c2cccc(NC(=O)C3CCCCC3)c2O[C@@H]1CN(C)C(=O)NC1CCCCC1,·,·,·,13,·,·,·,·
CC(C)(C)c1ccc(C(=O)Nc2nnc(SCC(=O)NCC3CCCO3)s2)cc1 (configuration not stated),6,71*,36*,-46,0,49*,54*,45*
CC(=O)c1ccc(NC(=O)Cn2cnc(S(=O)(=O)N3CCCC3)c2)cc1,-17,10,26*,·,0,0,0,-4
C[C@H](CO)N1C[C@H](C)[C@@H](CN(C)C(=O)CCC(F)(F)F)OCc2ccccc2-c2ccccc2C1=O,·,·,·,-2,·,·,·,·
COc1ccc(N(Cc2cc(=O)[nH]c3ccccc23)C(=O)C(C)C)cc1,-6,-5,0,18,0,-7,·,·
COCC#Cc1cnc2c(c1)C(=O)N([C@@H](C)CO)C[C@H](C)[C@H](CN(C)C(=O)C1CCC1)O2,·,·,·,-13,·,·,·,·
C=CCN(CC=C)C(=S)Nc1ccc2nsnc2c1,-18,5,31*,-66,2,-4,-1,-13
COc1cccc(CNC(=O)C2=C(C)C(=O)OC23CCC(C)CC3)c1 (configuration not stated),20,-14,35*,·,1,9,-2,-4
Nc1ccc(Br)c2cccnc12,9,16,17*,-3,2,4,1,-10
O=C(NC1=NCCS1)c1cc2ccccc2o1,20,82*,34*,·,0,?,56*,47*
C[C@H]1CN([C@@H](C)CO)C(=O)c2cc(NC(=O)Nc3ccccc3)ccc2O[C@H]1CN(C)S(=O)(=O)c1cccs1,·,·,·,15,·,·,·,·
O=c1[nH]c2cc(Cl)c(Cl)cc2o1,13,-21,·,17,0,-1,·,·
Cn1c(C(=O)N2CCN(c3ccc(Cl)cc3)CC2)cc2c(=O)[nH]c3ccccc3c21,5,2,-1,·,1,27,·,·
C[C@@H]1CN([C@@H](C)CO)C(=O)c2cc(NC(=O)C3CCCCC3)ccc2O[C@H]1CN(C)S(=O)(=O)c1cn(C)cn1,·,·,·,-10,·,·,·,·
C=CCn1c(NC(=O)c2ccccc2Cl)c(C#N)c2nc3ccccc3nc21,66*,13,49*,·,0,5,12,0
